From PubChem
Hits are enriched below; roughly 2.9% of the tested compounds scored in any of these assays.
PLCg1 inh – inhibitors of human phospholipase C gamma1; actives 0.84% (n = 370,000); purified PLC-gamma1, fluorogenic substrate, fluorescence; P19174; inhibition, % at 12.2 µM; in the data active = inhibition above about 9.5%
ADAM10 inh – inhibits human ADAM10; recombinant ADAM10, EDANS/DABCYL FRET peptide cleavage, 3 h; inhibition, % at 7 µM; actives 0.62% (n = 370,000); AID 720582;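 active = inhibition above a per-campaign cutoff equal to the mean of compounds falling between control-based bounds plus 3 SD, cut at about 20% in these data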;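 note: 0% = DMSO wells while the 100% control is not disclosed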
PLC-beta3 inh – PLC-beta3 (human) inhibition, primary screen; Q01970; Purified PLC-beta3, fluorogenic substrate, fluorescence; inhibition, % at 12.2 µM; actives 0.18% (n = 370,000); AID 720704;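 note: 0% = median of compound wells on plate and 100% = full blocker control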
KLK7 zymogen act – activates the human kallikrein-7 zymogen; P49862; purified proKLK7, EDANS-DABCYL substrate fluorescence; 100% is mature enzyme control, 0% vehicle; activation, % at 7 µM; actives 0.9% (n = 370,000); AID 652039;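 active = activation above the mean of all tested compounds plus 3 SD, computed per campaign excluding outliers beyond control limits, cut at about 13% in these data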
ADAM17 inh – ADAM17 inhibition, QFRET primary screen | P78536 | recombinant ADAM17, EDANS/DABCYL FRET peptide cleavage | inhibition, % at 6.95 µM | actives 0.83% (n = 370,000) | AID 720648;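 active = inhibition above the mean of compounds lying between control limits plus 3 SD, set per campaign, cut at about 8.5% in these data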;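 note: 0% = DMSO-only wells as the low control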
ADAM10 confirm – human ADAM10 inhibition, confirmation; inhibition, % at 6.95 µM; shares compounds with ADAM10 inh; actives 1% (n = 2,100); ADAM10 QFRET peptide cleavage, EDANS fluorescence;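 active = inhibition above about 20% chosen separately for each screening run, limit read from the data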;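 note: 0% = DMSO wells and 100% = marimastat wells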
ADAM17 counter – ADAM17 inhibition, counter-screen for ADAM10 exosite hits. shares compounds with ADAM10 inh. ADAM17 QFRET peptide cleavage, EDANS fluorescence. inhibition, % at 6.95 µM. actives 0.5% (n = 2,100). AID 743214;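 active = mean triplicate inhibition above the solvent-only control wells' mean plus 3 SD, cut at about 12% in these data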;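 note: 0% = DMSO wells and 100% = marimastat wells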
ADAM10 counter – inhibits human ADAM10 in ADAM17 exosite counter-screen. shares compounds with ADAM17 inh. recombinant ADAM10, EDANS/DABCYL FRET peptide cleavage, 3 h. inhibition, % at 6.95 µM. actives 47% (n = 2,900);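 active = mean inhibition over the triplicate runs exceeds the activity threshold set in the earlier primary screen, cut at about 20% in these data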;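 note: 0% = DMSO wells and 100% = marimastat wells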
ADAM17 confirm – human ADAM17 inhibition, confirmation; AID 743257; recombinant ADAM17, EDANS/DABCYL QFRET peptide cleavage; actives 65% (n = 2,900); inhibition, % at 6.95 µM; shares compounds with ADAM17 inh;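 active = mean inhibition across replicates above the hit cutoff set in the primary screen, cut at about 8.5% in these data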;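 note: 0% = DMSO wells and 100% = marimastat wells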
PLCgamma1 ctr – inhibits human PLC-gamma1 in PLC-beta3 counter-screen | shares compounds with PLCg1 inh | purified PLC-gamma1, fluorogenic substrate, fluorescence | inhibition, % at 12.3 µM | actives 3.1% (n = 3,300); in the data active = inhibition above about 9.5%
PLCbeta3 conf – confirmation of human PLC-beta3 inhibitors; shares compounds with PLCg1 inh; purified PLC-beta3, fluorogenic substrate fluorescence; inhibition, % at 12.3 µM; actives 1% (n = 3,300); AID 743261
Active calls of the source: *; · = no result shown. Cut-off read from the data, not from the text of the source, unless noted: active = inhibition above about 11%; inactive = the rest.

SMILES	PLCg1 inh	ADAM10 inh	PLC-beta3 inh	KLK7 zymogen act	ADAM17 inh	ADAM10 counter	ADAM17 confirm	others
CC(C)(C)C(=O)N1Cc2cc(-c3cccc(F)c3)ccc2-n2nncc2C1	1.1	0.4	2.7	0.3	-4.4	·	·
COc1ccc(OC)c(NP(=O)(Oc2ccccc2)Oc2ccccc2)c1	11.0*	32.4*	-0.6	0.4	10.3*	8.4	6.4	ADAM10 confirm=0.3;ADAM17 counter=0.7;PLCgamma1 ctr=-0.7;PLCbeta3 conf=0.8
CCOC(=O)[C@]12Cc3cc(Cl)ccc3[C@H]1N(C(C)C)C(=O)c1ccccc12	-1.5	-9.1	-2.8	-0.3	-3.8	·	·
COC(=O)C1=C(c2ccc(OCc3ccccc3)cc2)C[C@@H]2CC[C@H]1N2C(=O)NCc1ccccc1OC	4.4	17.2	1.1	0.3	9.7*	28.1*	14.2*
COC(=O)C1=C(c2ccc(-c3ccccc3)c(F)c2)C[C@@H]2CC[C@H]1N2C(=O)NCCO	4.9	6.8	4.9	0.5	0.8	·	·
O=c1[nH]c2ccccc2n1C1CCN(C(c2cccs2)c2nnnn2Cc2ccccc2)CC1 (stereo not given)	3.3	12.8	2.9	0.6	11.1*	37.6*	18.5*
Cc1[nH]c2ccccc2c1/C=N/O	0.9	-10.5	-0.6	-0.5	-1.6	·	·
CC1=CC(C)CC(C)OC(=O)CC(c2ccc(O)cc2)NC(=O)C(Cc2c(Br)[nH]c3ccccc23)N(C)C(=O)C(C)NC(=O)C(C)C1 (stereo not given)	2.0	24.7*	5.7	0.3	8.9*	29.8*	17.9*	ADAM10 confirm=2.4;ADAM17 counter=0.8
N=C(N)c1c(O)n(C2CCCCC2)c(=O)n(C2CCCCC2)c1=O	3.3	17.4	-2.8	-0.3	9.6*	51.8*	23.7*
O=S(=O)(F)c1ccc2nc(-c3cccc(Sc4ccccc4)c3)cc(Cl)c2c1	2.7	-2.8	1.2	-0.4	-0.2	·	·
COC[C@H]1OC(=O)c2coc3c2[C@@]1(C)C1=C(C3=O)[C@@H]2CCC(=O)[C@@]2(C)C[C@H]1OC(C)=O	-25.4	-14.9	-41.2	1.5	-5.2	·	·
COC(=O)C1=C(c2ccc(Cl)c(C(F)(F)F)c2)C[C@@H]2CC[C@H]1N2C(=O)N1CCC(O)(c2ccc(Cl)cc2)CC1	2.2	19.4	1.7	-0.1	9.5*	16.1	8.8*
C=C1C(=O)OC2CCN3CC=C(COC(=O)C(C)(O)C4(CO4)C1C)C23 (stereo not given)	-3.4	-14.1	-11.7	0.1	2.1	·	·
Cc1nc2ccccc2c(=O)n1-c1cc([N+](=O)[O-])cc([N+](=O)[O-])c1	3.5	11.4	-2.0	0.5	-0.6	·	·
Oc1ccc(O)c2c1C1(Cl)C(Cl)=C(Cl)C2(Cl)C1(Cl)Cl	3.1	40.9*	1.5	0.0	14.7*	28.6*	13.7*	ADAM10 confirm=4.9;ADAM17 counter=1.5
CCC(=Nc1cc(OC)ccc1OC)c1c(O)[nH]c(=O)[nH]c1=O	4.2	20.9*	-2.9	-1.0	0.6	·	·	ADAM10 confirm=1.6;ADAM17 counter=-0.5
O=C(c1cc(-c2ccccc2)nc2ccccc12)N1CCC2(CC1)OCCO2	-1.5	-8.4	-4.3	-0.8	-5.0	·	·
CCOC(=O)[C@@H]1[C@H]2COc3ccc(Br)cc3[C@H]2N2C(=O)N(c3cccc(C)c3)C(=O)[C@]12C	-1.1	23.0*	-0.9	0.2	9.3*	30.3*	19.0*
COc1ccc(C(c2nnnn2-c2c(C)cccc2C)N2CCC(n3c(=O)[nH]c4ccccc43)CC2)cc1 (stereo not given)	3.7	22.6*	-1.7	-0.1	9.7*	·	·	ADAM10 confirm=6.2;ADAM17 counter=2.4
COC(=O)C1=C(c2ccc(F)cc2OCc2ccccc2)C[C@@H]2CC[C@H]1N2C(=O)NCc1ccc([N+](=O)[O-])cc1	2.8	14.5	2.4	0.1	9.0*	30.2*	19.5*
CCc1ccc(NP(=O)(Oc2ccccc2F)Oc2ccccc2F)cc1	0.4	26.2*	-4.4	0.8	11.9*	34.5*	19.7*	ADAM10 confirm=6.5;ADAM17 counter=2.2
CN(C)[C@@H]1C(=O)C(C(N)=O)=C(O)[C@@]2(O)C(=O)C3=C(O)c4c(O)cccc4[C@@](C)(O)C3[C@H](O)C12 (stereo not given in full)	-12.3	1.1	-33.2	-1.5	-3.6	·	·
C[C@]12CCC3C(CC[C@H]4C[C@H](OC(=O)c5cccnc5)CC[C@]34C)C1CCC2=O (stereo not given in full)	3.3	-2.3	2.9	5.5	-3.5	·	·
O=C(CCc1ccccc1)N1Cc2cc(-c3ccccc3)ccc2-n2nncc2C1	-0.7	-0.5	-3.7	0.2	-1.5	·	·
O=c1ccc2cc3ccoc3c(O)c2o1	-24.6	-91.6	-28.5	-1.1	-26.0	·	·
SMILES	PLCg1 inh	ADAM10 inh	PLC-beta3 inh	KLK7 zymogen act	ADAM17 inh	ADAM10 counter	ADAM17 confirm	others
COC(=O)C1=C(c2ccc(-c3ccccc3)c(F)c2)C[C@@H]2CC[C@H]1N2C(=O)NCCOc1ccccc1	10.1*	37.9*	1.6	0.1	18.1*	37.7*	19.1*	ADAM10 confirm=5.2;ADAM17 counter=2.0;PLCgamma1 ctr=-1.4;PLCbeta3 conf=0.3
COC(=O)C1=C(c2ccc(-c3ccccc3)c(F)c2)C[C@@H]2CC[C@H]1N2C(=O)NCCOc1ccccc1Cl	6.7	28.1*	-0.1	-0.3	16.6*	27.8*	17.4*	ADAM10 confirm=6.8;ADAM17 counter=1.8
O=C(c1cc2c(s1)CCCCCC2)N1CCC2(CC1)OCCO2	2.3	3.2	4.6	0.8	8.7*	2.9	11.7*
COc1ccc(-n2nnnc2C(c2cccc3ccccc23)N2CCC3(CC2)C(=O)NCN3c2ccccc2)cc1 (stereo not given)	3.1	21.2*	2.4	0.0	8.6	·	·	ADAM10 confirm=10.0;ADAM17 counter=2.7
O=C(NCCN1CCC2(CC1)C(=O)NCN2c1ccccc1)c1ccc2ccccc2c1	-0.7	-1.4	-0.7	1.1	-1.5	·	·
COC(=O)C1=C(c2ccc(F)cc2F)C[C@@H]2CC[C@H]1N2C(=O)N1CCC(O)(c2ccc(Cl)cc2)CC1	3.4	3.4	0.7	-0.3	5.2	·	·
